# Records with an inconclusive call do not appear. The source made the active and inactive calls. How the source made its calls: active means hit-call score of the fitted dose curve at least 0.9, where 1 is the maximum; inconclusive means response in the unintended direction; inactive means score below 0.9.
# Assays:
# [1] = test system: guinea pig Leukotriene B4 Receptor (LTB4), gene 100379538; test: NVS_GPCR_gLTB4: NovaScreen (NVS) G Protein-Coupled Receptor Assay for guinea pig Leukotriene B4 Receptor (LTB4) (AID 2283247)
# Procedure, shortened: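 Membranes from guinea pig spleen incubated 2 h with radioligand and compound; bound counts measured by filtration and scintillation. Screened first at 25 uM in duplicate, then actives titrated to a 50 uM top concentration relative to DMSO.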
# [2] = target: Adenosine receptor A1 (Bos taurus) (UniProt P28190); test: NVS_GPCR_bAdoR_NonSelective: NovaScreen (NVS) G Protein-Coupled Receptor Assay for bovine Adenosine Receptor (AdoR), Non-selective Binding (AID 2283244)
# Procedure, shortened: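 Cell-free binding with membranes from bovine striatum: radioligand displaced by test chemical, read after 1 h by filtration and scintillation. Single-point 25 uM duplicate primary, 50 uM top concentration in follow-up curves, DMSO baseline.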
# [3] = test system: rat Monoamine Oxidase, MAO-A, Central (MAOAC), gene 29253; test: NVS_ENZ_rMAOAC: NovaScreen (NVS) Enzymatic Assay for rat Monoamine Oxidase, MAO-A, Central (MAOAC) (AID 2283243);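 further: potency refers to inhibition seen as signal drop below DMSO baseline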
# Procedure, shortened: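 Lysate-based radiometric enzyme assay using rat brain tissue; 1.5 h treatment; 25 uM single-point duplicate screen, concentration-response follow-up; loss of signal versus DMSO.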
# [4] = target: rat Monoamine Oxidase, MAO-B, Peripheral (MAOBP), Maob (gene 25750) (UniProt P19643); test: NVS_ENZ_rMAOBP: NovaScreen (NVS) Enzymatic Assay for rat Monoamine Oxidase, MAO-B, Peripheral (MAOBP) (AID 2283242)
# [5] = target: bovine Dopamine Receptor (DR), Non-selective Binding, DRD1 (gene 281125) (UniProt Q95136); test: NVS_GPCR_bDR_NonSelective: NovaScreen (NVS) G Protein-Coupled Receptor Assay for bovine Dopamine Receptor (DR), Non-selective Binding (AID 2283241)
# Procedure, shortened: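 Filter-based radioligand binding with bovine striatal membrane, incubated 1 h; DMSO as negative baseline. Initial duplicate single-point test at 25 uM preceded concentration series for actives.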
# [6] = NVS_GPCR_bNPY_NonSelective: NovaScreen (NVS) G Protein-Coupled Receptor Assay for bovine Neuropeptide Y (NPY) Receptor, Non-selective Binding (AID 2283245)
# Procedure, shortened: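 Displacement of radioligand from bovine hippocampal membrane receptors, read by filtration and scintillation counting after 1 hour. Concentration-response to a top of 50 uM followed a 25 uM duplicate primary screen. Loss of signal versus DMSO.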
# [7] = target: guinea pig Leukotriene D4 Receptor (LTD4), CYSLTR1 (gene 100135514) (UniProt Q2NNR5); test: NVS_GPCR_gLTD4: NovaScreen (NVS) G Protein-Coupled Receptor Assay for guinea pig Leukotriene D4 Receptor (LTD4) (AID 2283248)
# Procedure, shortened: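 Guinea pig lung membrane preparation; bound radioligand measured by filter scintillation after 1 h, loss of signal versus DMSO marking displacement. Compounds tested at 25 uM in duplicate, hits retested to max 50 uM.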
# [8] = target: human Serotonin, 5-Hydroxytryptamine Receptor 2A (5HT2A), HTR2A (gene 3356) (UniProt P28223); test: NVS_GPCR_h5HT2A: NovaScreen (NVS) G Protein-Coupled Receptor Assay for human Serotonin, 5-Hydroxytryptamine Receptor 2A (5HT2A) (AID 2283249)
# Procedure, shortened: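 Radioligand displacement on human cortex tissue extract, counted by filtration and scintillation 1.5 h post-dosing. Initial single-concentration screen at 25 uM in duplicate, concentration series in follow-up; DMSO as baseline.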
# [9] = test system: guinea pig Muscarinic, Peripheral (Mperiperal) Receptor, Non-selective Binding, gene 100379235; test: NVS_GPCR_gMPeripheral_NonSelective: NovaScreen (NVS) G Protein-Coupled Receptor Assay for guinea pig Muscarinic, Peripheral (Mperiperal) Receptor, Non-selective Binding (AID 2283250)
# Procedure, shortened: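 Screened in duplicate at 25 uM, hits retested in concentration series to 50 uM max, using bladder membrane radioligand displacement from guinea pig. Filtration and scintillation counting 1 h post-dose, fitted relative to DMSO.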
# [10] = target: human Serotonin, 5-Hydroxytryptamine Receptor 5A (5HT5A), HTR5A (gene 3361) (UniProt P47898); test: NVS_GPCR_h5HT5A: NovaScreen (NVS) G Protein-Coupled Receptor Assay for human Serotonin, 5-Hydroxytryptamine Receptor 5A (5HT5A) (AID 2283251)
# Procedure, shortened: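 Membranes from HEK293 cells, radioligand binding read by filtration and scintillation after 1 h. Single-concentration duplicate testing at 25 uM, then concentration-response for actives; positive-direction fitting relative to DMSO.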
# [11] = target: guinea pig Opioid, Kappa 1 Receptor (OpiateK), OPRK1 (gene 100135587) (UniProt P41144); test: NVS_GPCR_gOpiateK: NovaScreen (NVS) G Protein-Coupled Receptor Assay for guinea pig Opioid, Kappa 1 Receptor (OpiateK) (AID 2283252);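 further: radioligand displacement from kappa opioid receptor in guinea pig cerebellar membranes; active means reduced radioligand binding relative to DMSO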
# Procedure, shortened: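 Cell-free tissue prep: guinea pig cerebellar membranes, radioligand displacement, 2 h incubation. Readout: filtration plus scintillation counting. Primary single-point 25 uM duplicate; actives retested in concentration series; DMSO negative control.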
# [12] = target: human Serotonin, 5-Hydroxytryptamine Receptor 6 (5HT6), HTR6 (gene 3362) (UniProt P50406); test: NVS_GPCR_h5HT6: NovaScreen (NVS) G Protein-Coupled Receptor Assay for human Serotonin, 5-Hydroxytryptamine Receptor 6 (5HT6) (AID 2283253)
# Procedure, shortened: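 Filter scintillation counting of radioligand displacement from HEK293-expressed 5HT6, 1 hour post-dose, with loss of signal relative to DMSO. Single 25 uM duplicates first, with concentration series for confirmation.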
# [13] = target: human Adenosine A1 Receptor (AdoRA1), ADORA1 (gene 134) (UniProt P30542); test: NVS_GPCR_hAdoRA1: NovaScreen (NVS) G Protein-Coupled Receptor Assay for human Adenosine A1 Receptor (AdoRA1) (AID 2283254)
# Procedure, shortened: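 Membranes from human cortical tissue were incubated with radioligand and test chemical for 1 hour, then filtered and counted. Activity was taken as signal loss relative to DMSO, screened at 25 uM in duplicate before concentration-response follow-up.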
# [14] = target: human Serotonin, 5-Hydroxytryptamine Receptor 7 (5HT7), HTR7 (gene 3363) (UniProt P34969); test: NVS_GPCR_h5HT7: NovaScreen (NVS) G Protein-Coupled Receptor Assay for human Serotonin, 5-Hydroxytryptamine Receptor 7 (5HT7) (AID 2283255);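 further: hits reduce specific radioligand binding relative to DMSO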
# Procedure, shortened: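 Filter-bound radioactivity counted after 1 h, with loss of specific radioligand binding fitted against DMSO. Membrane protein came from CHO cells expressing human 5HT7. Chemicals were tested first at 25 uM in duplicate, then in concentration series if active.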
# [15] = target: human Adenosine A2a Receptor (AdoRA2a), ADORA2A (gene 135) (UniProt P29274); test: NVS_GPCR_hAdoRA2a: NovaScreen (NVS) G Protein-Coupled Receptor Assay for human Adenosine A2a Receptor (AdoRA2a) (AID 2283256)
# Procedure, shortened: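 HEK293-derived receptor preparation, radioligand displacement, 1.5 h, filtration + scintillation read. Loss of bound signal scored vs DMSO. Single-point 25 uM in duplicate first, then concentration-response for actives.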
# [16] = target: human Adrenergic, Alpha 2A Receptor (Adra2A), ADRA2A (gene 150) (UniProt P08913); test: NVS_GPCR_hAdra2A: NovaScreen (NVS) G Protein-Coupled Receptor Assay for human Adrenergic, Alpha 2A Receptor (Adra2A) (AID 2283257)
# Procedure, shortened: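 Displacement of a specific radioligand from HT29 membrane protein was counted by filter scintillation after 1 h. Compounds were screened in duplicate at 25 uM, and actives were retested in concentration series. Fitting was positive-direction against DMSO.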
# [17] = target: human Adrenergic, Beta 1 Receptor (Adrb1), ADRB1 (gene 153) (UniProt P08588); test: NVS_GPCR_hAdrb1: NovaScreen (NVS) G Protein-Coupled Receptor Assay for human Adrenergic, Beta 1 Receptor (Adrb1) (AID 2283258)
# Procedure, shortened: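 Membranes/protein extracted from human neuroepithelioma cells, radioligand competition binding read by filtration and scintillation 2 h post-dose. Single 25 uM duplicate screen, then concentration-response follow-up; DMSO as negative control.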
# [18] = target: human Adrenergic, Alpha 2c Receptor (Adra2C), ADRA2C (gene 152) (UniProt P18825); test: NVS_GPCR_hAdra2C: NovaScreen (NVS) G Protein-Coupled Receptor Assay for human Adrenergic, Alpha 2c Receptor (Adra2C) (AID 2283259)
# Procedure, shortened: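 Screened first in duplicate at 25 uM, with actives then run as concentration series. Membranes from Sf9 cells were exposed for 1 h, and displacement of radioligand was counted after filtration, using DMSO as baseline.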
# [19] = target: Beta-2 adrenergic receptor (Homo sapiens) (UniProt P07550); test: NVS_GPCR_hAdrb2: NovaScreen (NVS) G Protein-Coupled Receptor Assay for human Adrenergic, Beta 2 Receptor (Adrb2) (AID 2283261)
# Procedure, shortened: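 Compounds screened in duplicate at 25 uM, then actives in concentration series. Human beta-2 receptor from CHO material, cell-free; radioligand displacement after 1 h measured by filtration and scintillation against DMSO baseline.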
# Sequence of human Adrenergic, Alpha 2c Receptor (Adra2C), ADRA2C (gene 152) (P18825 whole entry, looked up): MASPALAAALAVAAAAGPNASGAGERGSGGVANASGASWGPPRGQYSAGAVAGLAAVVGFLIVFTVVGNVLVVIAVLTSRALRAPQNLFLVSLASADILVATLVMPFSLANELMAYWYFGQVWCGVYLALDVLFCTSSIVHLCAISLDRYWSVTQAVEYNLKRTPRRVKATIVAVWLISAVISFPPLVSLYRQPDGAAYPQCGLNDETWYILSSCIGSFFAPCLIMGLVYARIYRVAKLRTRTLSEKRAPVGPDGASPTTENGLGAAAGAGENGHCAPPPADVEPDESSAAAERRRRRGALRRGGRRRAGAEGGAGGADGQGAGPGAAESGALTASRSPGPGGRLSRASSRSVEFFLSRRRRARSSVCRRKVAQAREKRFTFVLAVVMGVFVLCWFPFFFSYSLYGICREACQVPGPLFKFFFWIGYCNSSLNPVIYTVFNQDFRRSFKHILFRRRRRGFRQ
# Sequence of guinea pig Leukotriene D4 Receptor (LTD4), CYSLTR1 (gene 100135514) (Q2NNR5 whole entry, looked up): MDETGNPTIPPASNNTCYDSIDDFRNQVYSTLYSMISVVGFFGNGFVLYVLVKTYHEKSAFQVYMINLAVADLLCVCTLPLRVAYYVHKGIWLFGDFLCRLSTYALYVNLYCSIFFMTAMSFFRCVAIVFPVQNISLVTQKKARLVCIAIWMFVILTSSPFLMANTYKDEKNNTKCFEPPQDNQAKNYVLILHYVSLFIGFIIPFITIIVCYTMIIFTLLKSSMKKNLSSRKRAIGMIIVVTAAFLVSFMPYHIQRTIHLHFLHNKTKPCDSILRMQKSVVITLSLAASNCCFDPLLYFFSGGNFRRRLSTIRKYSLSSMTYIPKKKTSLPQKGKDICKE
# Sequence of human Serotonin, 5-Hydroxytryptamine Receptor 2A (5HT2A), HTR2A (gene 3356) (P28223 whole entry, looked up): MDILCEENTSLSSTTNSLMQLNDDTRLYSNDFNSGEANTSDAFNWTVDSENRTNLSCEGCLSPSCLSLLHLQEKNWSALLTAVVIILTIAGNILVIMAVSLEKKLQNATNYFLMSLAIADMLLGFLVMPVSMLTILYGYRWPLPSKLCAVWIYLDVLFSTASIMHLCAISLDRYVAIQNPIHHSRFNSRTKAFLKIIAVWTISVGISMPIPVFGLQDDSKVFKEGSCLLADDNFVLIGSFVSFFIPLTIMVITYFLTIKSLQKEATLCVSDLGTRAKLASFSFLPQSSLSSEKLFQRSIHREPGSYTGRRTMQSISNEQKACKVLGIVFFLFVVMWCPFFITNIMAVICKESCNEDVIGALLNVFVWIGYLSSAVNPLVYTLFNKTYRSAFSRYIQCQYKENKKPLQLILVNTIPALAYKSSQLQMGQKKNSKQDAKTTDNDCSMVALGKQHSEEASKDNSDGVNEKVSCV
# Sequence of rat Monoamine Oxidase, MAO-B, Peripheral (MAOBP), Maob (gene 25750) (P19643 whole entry, looked up): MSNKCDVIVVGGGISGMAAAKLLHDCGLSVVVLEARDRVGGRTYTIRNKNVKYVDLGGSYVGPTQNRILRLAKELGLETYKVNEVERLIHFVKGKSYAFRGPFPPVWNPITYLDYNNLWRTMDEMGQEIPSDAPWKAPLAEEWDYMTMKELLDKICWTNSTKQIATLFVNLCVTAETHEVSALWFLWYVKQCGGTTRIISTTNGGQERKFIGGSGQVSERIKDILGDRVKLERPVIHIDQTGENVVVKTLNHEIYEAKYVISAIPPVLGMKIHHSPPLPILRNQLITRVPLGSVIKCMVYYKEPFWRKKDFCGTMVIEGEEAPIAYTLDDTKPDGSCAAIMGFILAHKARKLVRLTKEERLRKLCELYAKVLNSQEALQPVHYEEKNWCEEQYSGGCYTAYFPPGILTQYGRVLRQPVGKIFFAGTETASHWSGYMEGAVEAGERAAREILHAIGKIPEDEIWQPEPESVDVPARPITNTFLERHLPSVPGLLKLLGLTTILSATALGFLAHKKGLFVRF
# Sequence of bovine Dopamine Receptor (DR), Non-selective Binding, DRD1 (gene 281125) (Q95136 whole entry, looked up): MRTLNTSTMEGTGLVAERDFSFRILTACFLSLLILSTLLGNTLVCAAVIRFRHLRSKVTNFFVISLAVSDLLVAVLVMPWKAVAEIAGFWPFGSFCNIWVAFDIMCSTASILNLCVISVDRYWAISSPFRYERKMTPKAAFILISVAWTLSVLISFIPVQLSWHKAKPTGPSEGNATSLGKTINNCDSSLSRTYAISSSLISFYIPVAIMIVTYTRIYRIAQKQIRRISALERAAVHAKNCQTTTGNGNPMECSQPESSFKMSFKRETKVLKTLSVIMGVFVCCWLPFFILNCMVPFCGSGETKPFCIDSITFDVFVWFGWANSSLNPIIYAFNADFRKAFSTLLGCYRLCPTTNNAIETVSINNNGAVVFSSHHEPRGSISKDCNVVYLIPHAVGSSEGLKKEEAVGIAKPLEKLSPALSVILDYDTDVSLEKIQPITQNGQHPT
# Sequence of human Serotonin, 5-Hydroxytryptamine Receptor 6 (5HT6), HTR6 (gene 3362) (P50406 whole entry, looked up): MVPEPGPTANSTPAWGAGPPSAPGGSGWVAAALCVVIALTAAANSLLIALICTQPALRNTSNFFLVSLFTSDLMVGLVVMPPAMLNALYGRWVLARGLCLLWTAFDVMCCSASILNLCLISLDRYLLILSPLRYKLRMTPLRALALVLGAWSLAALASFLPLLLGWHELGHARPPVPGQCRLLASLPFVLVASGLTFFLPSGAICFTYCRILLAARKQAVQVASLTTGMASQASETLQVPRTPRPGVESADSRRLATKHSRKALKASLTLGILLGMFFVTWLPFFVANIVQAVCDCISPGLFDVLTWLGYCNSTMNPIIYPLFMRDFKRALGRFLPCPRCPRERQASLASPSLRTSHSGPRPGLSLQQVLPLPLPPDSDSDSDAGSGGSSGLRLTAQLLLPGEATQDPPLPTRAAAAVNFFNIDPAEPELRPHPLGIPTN
# Sequence of human Adrenergic, Alpha 2A Receptor (Adra2A), ADRA2A (gene 150) (P08913 whole entry, looked up): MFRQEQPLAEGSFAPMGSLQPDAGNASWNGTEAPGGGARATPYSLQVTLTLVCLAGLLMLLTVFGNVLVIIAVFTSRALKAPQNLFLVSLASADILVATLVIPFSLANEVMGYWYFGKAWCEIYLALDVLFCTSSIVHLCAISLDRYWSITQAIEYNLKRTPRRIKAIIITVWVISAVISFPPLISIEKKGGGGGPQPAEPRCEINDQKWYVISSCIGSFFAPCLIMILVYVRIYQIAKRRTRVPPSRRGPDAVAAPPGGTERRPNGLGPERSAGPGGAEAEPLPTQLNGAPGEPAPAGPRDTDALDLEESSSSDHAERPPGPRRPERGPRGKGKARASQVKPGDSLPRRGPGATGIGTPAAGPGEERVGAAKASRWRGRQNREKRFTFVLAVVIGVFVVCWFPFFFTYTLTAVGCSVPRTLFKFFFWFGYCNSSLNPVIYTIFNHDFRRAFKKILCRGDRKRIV
# Sequence of guinea pig Opioid, Kappa 1 Receptor (OpiateK), OPRK1 (gene 100135587) (P41144 whole entry, looked up): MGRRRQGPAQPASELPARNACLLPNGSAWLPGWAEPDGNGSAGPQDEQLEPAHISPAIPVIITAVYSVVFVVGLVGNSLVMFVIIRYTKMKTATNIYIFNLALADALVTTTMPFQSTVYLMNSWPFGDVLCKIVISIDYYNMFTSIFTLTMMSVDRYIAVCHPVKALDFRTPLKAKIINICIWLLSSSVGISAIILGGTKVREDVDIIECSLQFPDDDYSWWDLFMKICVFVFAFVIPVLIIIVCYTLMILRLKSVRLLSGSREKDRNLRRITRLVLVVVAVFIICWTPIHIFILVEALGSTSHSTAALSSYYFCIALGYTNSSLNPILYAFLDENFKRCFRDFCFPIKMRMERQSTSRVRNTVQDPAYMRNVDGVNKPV
# Sequence of human Serotonin, 5-Hydroxytryptamine Receptor 5A (5HT5A), HTR5A (gene 3361) (P47898 whole entry, looked up): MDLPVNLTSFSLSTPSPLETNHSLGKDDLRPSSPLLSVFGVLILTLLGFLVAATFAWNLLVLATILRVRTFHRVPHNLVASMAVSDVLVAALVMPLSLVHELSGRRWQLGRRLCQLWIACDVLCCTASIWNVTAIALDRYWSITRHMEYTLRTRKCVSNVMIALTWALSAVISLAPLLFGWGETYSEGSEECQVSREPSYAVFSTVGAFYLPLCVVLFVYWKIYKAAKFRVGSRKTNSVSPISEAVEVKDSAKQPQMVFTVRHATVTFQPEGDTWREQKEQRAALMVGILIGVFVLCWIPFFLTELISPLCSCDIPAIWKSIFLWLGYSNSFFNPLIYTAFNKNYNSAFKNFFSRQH
# Sequence of human Serotonin, 5-Hydroxytryptamine Receptor 7 (5HT7), HTR7 (gene 3363) (P34969 whole entry, looked up): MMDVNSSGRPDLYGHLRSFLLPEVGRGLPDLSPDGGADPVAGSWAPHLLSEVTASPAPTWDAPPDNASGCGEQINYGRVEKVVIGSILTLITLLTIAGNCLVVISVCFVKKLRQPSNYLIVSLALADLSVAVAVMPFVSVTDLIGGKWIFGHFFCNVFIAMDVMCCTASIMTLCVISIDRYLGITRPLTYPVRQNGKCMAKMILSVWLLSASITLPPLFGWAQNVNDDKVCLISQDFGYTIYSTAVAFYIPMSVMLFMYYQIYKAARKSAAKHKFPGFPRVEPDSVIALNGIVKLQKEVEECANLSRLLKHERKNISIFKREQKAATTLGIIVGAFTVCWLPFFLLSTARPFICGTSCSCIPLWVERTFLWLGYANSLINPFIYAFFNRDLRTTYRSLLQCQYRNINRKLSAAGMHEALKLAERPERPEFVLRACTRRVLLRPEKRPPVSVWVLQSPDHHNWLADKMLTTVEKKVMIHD
# Sequence of human Adenosine A2a Receptor (AdoRA2a), ADORA2A (gene 135) (P29274 whole entry, looked up): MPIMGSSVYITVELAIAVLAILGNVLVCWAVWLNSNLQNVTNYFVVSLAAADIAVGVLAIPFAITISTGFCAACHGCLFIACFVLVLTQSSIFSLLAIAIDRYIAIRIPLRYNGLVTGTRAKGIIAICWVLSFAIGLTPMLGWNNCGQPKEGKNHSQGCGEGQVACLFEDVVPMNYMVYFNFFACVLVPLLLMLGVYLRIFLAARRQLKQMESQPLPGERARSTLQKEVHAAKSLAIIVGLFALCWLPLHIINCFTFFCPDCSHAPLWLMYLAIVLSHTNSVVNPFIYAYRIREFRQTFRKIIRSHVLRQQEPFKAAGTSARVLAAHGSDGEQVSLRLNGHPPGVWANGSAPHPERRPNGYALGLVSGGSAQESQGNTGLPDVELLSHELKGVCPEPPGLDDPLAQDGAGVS
smiles,measurement,setting,value
O=C(O)C(F)(F)C(F)(F)C(F)(F)C(F)(F)C(F)(F)C(F)(F)F,AC50,[1],17.3 µM (active)
CC(C)(C)c1cc(O)ccc1O,outcome,[2],inactive
Nc1cccc2ccccc12,AC50,[3],25 µM (active)
CC12CC1(C)C(=O)N(c1cc(Cl)cc(Cl)c1)C2=O (stereo not drawn),outcome,[4],inactive
C=C(C)C(=O)[O][Sn]([CH2]CCC)([CH2]CCC)[CH2]CCC,AC50,[5],10.6 µM (active)
same,AC50,[6],2.56 µM (active)
same,AC50,[1],6.14 µM (active)
same,AC50,[7],1.86 µM (active)
same,AC50,[8],36.2 µM (active)
same,AC50,[9],14 µM (active)
same,AC50,[10],2.16 µM (active)
same,AC50,[11],16.9 µM (active)
same,AC50,[12],4.82 µM (active)
same,AC50,[13],25 µM (active)
same,AC50,[14],0.499 µM (active)
same,AC50,[15],6.84 µM (active)
same,AC50,[16],4.06 µM (active)
same,AC50,[17],0.925 µM (active)
same,AC50,[18],0.281 µM (active)
same,AC50,[19],4.57 µM (active)
COP(=S)(OC)Oc1ccc(Sc2ccc(OP(=S)(OC)OC)cc2)cc1,outcome,[7],inactive
same,AC50,[15],17.1 µM (active)
CCC(=O)C(CC(C)N(C)C)(c1ccccc1)c1ccccc1 (stereo not drawn),AC50,[5],6.89 µM (active)
same,AC50,[4],4.1 µM (active)
same,AC50,[8],5.61 µM (active)
same,AC50,[9],7.94 µM (active)
same,AC50,[10],6.69 µM (active)
same,AC50,[11],1.42 µM (active)
same,AC50,[12],18.1 µM (active)
same,AC50,[14],3.59 µM (active)
same,AC50,[16],16 µM (active)
same,outcome,[18],inactive
Oc1ccc(-c2ccccc2)cc1,AC50,[3],13.8 µM (active)
N#CCc1ccc(Cl)cc1,AC50,[3],25 µM (active)
Cn1sc(Cl)cc1=O,outcome,[2],inactive
same,outcome,[11],inactive
same,outcome,[12],inactive
CCOC(=O)Nc1cccc(OC(=O)Nc2ccccc2)c1,AC50,[3],5.76 µM (active)
CC(C)(C)CC(C)(C)c1ccc(O)cc1,AC50,[14],34.1 µM (active)
same,outcome,[15],inactive
same,AC50,[18],25 µM (active)
COc1ccc(OC)c(C=O)c1,AC50,[3],17.3 µM (active)
ClCCBr,outcome,[7],inactive
CN(C)N=O,outcome,[1],inactive
COS(=O)(=O)c1ccc(C)cc1,outcome,[15],inactive
O=S(=O)(c1ccc(Cl)cc1)c1ccc(Cl)cc1,outcome,[3],inactive
COc1cc(-c2ccc(N)c(OC)c2)ccc1N,outcome,[2],inactive
same,outcome,[14],inactive
CCN1CCC2(CC1)COc1cc3c(cc12)N(C(=O)c1ccc(-c2ccc(-c4nnc(C)o4)cc2C)cc1)CC3,AC50,[5],9.79 µM (active)
same,AC50,[4],19.5 µM (active)
same,AC50,[3],23.4 µM (active)
same,AC50,[8],10.2 µM (active)
same,AC50,[9],1.79 µM (active)
same,AC50,[10],23.4 µM (active)
same,AC50,[14],23.4 µM (active)
same,AC50,[16],13.9 µM (active)
same,AC50,[18],14.3 µM (active)
same,AC50,[19],23.4 µM (active)

# Reference: PubChem BioAssay (EPA / NIEHS)
